Source: PubChem BioAssay (Johns Hopkins Ion Channel Center)
KCNQ2 enhance: KCNQ2 (rat) channel potentiation. O88943. CHO-K1 KCNQ2, FluxOR thallium flux fluorescence; active compounds read high. B-score at 10 µM. actives 0.54% (n = 310,000);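 active = fluorescence ratio B-score at least 3 SD of library B-scores, with initial fluorescence B-score within 3 of them, cut at about 5.3 in these data; same plate scores as AID 2156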;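 also: B-score of peak minus minimum over baseline fluorescence ratio after K+ and Tl+ stimulus; positive B-score means potentiation of KCNQ2 with more thallium influx and brighter signal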
Target sequence (O88943 whole entry, looked up): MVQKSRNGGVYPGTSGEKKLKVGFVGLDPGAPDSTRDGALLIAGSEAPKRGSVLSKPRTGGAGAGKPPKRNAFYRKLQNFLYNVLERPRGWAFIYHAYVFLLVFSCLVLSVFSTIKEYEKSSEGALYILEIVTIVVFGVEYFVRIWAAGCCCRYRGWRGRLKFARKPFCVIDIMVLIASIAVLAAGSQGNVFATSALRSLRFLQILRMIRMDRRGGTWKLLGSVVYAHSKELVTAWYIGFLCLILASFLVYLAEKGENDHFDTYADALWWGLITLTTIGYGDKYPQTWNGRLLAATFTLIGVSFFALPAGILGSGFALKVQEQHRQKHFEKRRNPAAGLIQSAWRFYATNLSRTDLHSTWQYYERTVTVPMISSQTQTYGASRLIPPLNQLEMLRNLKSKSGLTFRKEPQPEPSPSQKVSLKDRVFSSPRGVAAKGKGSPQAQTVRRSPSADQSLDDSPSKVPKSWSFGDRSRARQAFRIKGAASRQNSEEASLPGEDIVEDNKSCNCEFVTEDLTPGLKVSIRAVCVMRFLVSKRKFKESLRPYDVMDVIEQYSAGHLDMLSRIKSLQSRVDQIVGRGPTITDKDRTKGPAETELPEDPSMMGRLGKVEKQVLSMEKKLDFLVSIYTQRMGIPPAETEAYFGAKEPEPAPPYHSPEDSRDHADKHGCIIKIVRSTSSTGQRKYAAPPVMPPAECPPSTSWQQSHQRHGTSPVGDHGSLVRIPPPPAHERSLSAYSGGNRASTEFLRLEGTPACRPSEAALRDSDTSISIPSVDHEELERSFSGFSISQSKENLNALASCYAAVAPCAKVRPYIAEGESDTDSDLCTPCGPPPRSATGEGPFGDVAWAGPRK
KCNQ2 block: blocks the rat KCNQ2 potassium channel | O88943 | CHO-K1 KCNQ2, FluxOR thallium flux, 20 min; active compounds read low | B-score at 10 µM | actives 1.1% (n = 310,000) | AID 2156;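 active = fluorescence ratio B-score at most minus 3 library SDs, with starting brightness B-score within 2 library SDs, cut at about -5.5 in these data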
Starred values were filed as active, the others as inactive; i = inactive; x = no result given. Shown are actives, neighbours in structure and some others; about 1.6% of the full set was active somewhere.

SMILES	KCNQ2 enhance	KCNQ2 block
CCOC(=O)C1(c2ccccc2)CCN(CCC(C#N)(c2ccccc2)c2ccccc2)CC1	-6.8	-6.8*
COCCCn1c(N)c(C(=O)OCCOC)c2nc3ccccc3nc21	0.78	i
COc1cc2c(cc1/C=C/[N+](=O)[O-])OCO2	-7.8	-7.8*
N=c1sccn1Cc1ccc(Cl)cc1Cl	1.7	i
Cc1[nH]c2ccc(OC(F)(F)F)cc2c1CCNCc1cccc([N+](=O)[O-])c1	x	i
COc1cccc(CNCCc2ccccc2)c1OC	1.7	i
Cc1ccc(C(c2nnnn2Cc2ccccc2)N2CC=C(c3ccc(F)cc3)CC2)cc1 (centres undefined)	-5.7	-5.7*
Cc1ccc(OCC(=O)N2CCN(C3CCC(c4ccccc4)CC3)CC2)cc1 (centres undefined)	-6.2	-6.2*
O=c1[nH]c(=O)n(Cc2ccco2)c(O)c1C=NC1CCN(Cc2ccccc2)CC1	x	i
CC(C)(C#CC(=O)O)OOC(c1ccccc1)(c1ccccc1)c1ccccc1	-11	-11*
CCOC(=O)c1ccccc1C(=O)OCC	0.49	i
CCOC(=O)[C@@H]1[C@H]2COc3ccc(Br)cc3[C@@H]2N2C(=O)N(c3cccc(C)c3)C(=O)[C@]12C	x	i
O=[N+]([O-])c1ccc(-[n+]2c(-c3ccccc3)cc(-c3ccccc3)cc2-c2ccccc2)cc1	0.04	i
O=C(CCN1CCCCC1)Nc1ccc(Cl)cc1C(=O)c1ccccc1	-5.6	-5.6*
CCC(=O)c1cn(Cc2ccccc2)c2ccccc12	2.1	i
COc1ccc2c3c1OC1C(O)C=CC4C(C2)[N+](C)(C)CCC341 (centres undefined)	x	i
Cc1ccc(-n2nc(C)c3c2NC(=O)CSC3c2ccc3c(c2)OCO3)cc1 (centres undefined)	-5.6	-5.6*
Cc1c2cnn(CC(=O)N3CCC4(CC3)OCCO4)c(=O)c2c(C)n1Cc1ccccc1	x	i
CCOC(=O)CNC(=S)N1CC2C[C@@H](C1)Cn1c2cccc1=O	x	i
COC(=O)c1c2[n+](cc3cc(OC)c(OC)cc13)CCc1cc(OC)c(OC)cc1-2	x	i
O=P(O)(Oc1ccccc1)OC(c1ccccc1)C(F)(F)F (centres undefined)	0.26	i
CCOC(=O)c1c(NC(=O)c2c(N)n(CCCOC)c3nc4ccccc4nc23)sc2c1CCCC2	1.3	i
CCc1c(C)nc(N)nc1N1N=C1SCC(=O)OC	9.6*	i
c1ccc2sc(C3CCNCC3)nc2c1	x	i
Cc1cc(OCC(=O)NC(Cc2ccc(Cl)cc2)C(=O)O)c2c3c(c(=O)oc2c1)CCC3 (centres undefined)	x	i
SMILES	KCNQ2 enhance	KCNQ2 block
Cc1cccc(C(=O)NC(Oc2ccccc2)C(Cl)(Cl)Cl)c1 (centres undefined)	-5.7	-5.7*
Cc1cc(O)c2c(c1)OC(C)(C)C1=C2CC(C)CC1 (centres undefined)	-7.3	-7.3*
CCOCN(C(=O)CCl)c1c(C)cccc1CC	x	i
Nc1ccccc1-[n+]1c(-c2ccccc2)cc(-c2ccccc2)cc1-c1ccccc1	-6.5	-6.5*
CCOc1cc2c(cc1OCC)-n1cccc1C(c1cccc(F)c1)NC2 (centres undefined)	0.28	i
Cc1ccc(S(=O)(=O)N(C)C/N=C(\N)N[N+](=O)[O-])cc1	0.1	i
COc1cc2c(cc1O)CC1c3c(cc(O)c(OC)c3-2)CCN1C (centres undefined)	x	i
CC(=O)Nc1ccccc1C(=O)OCc1cccc(F)c1	x	i
COc1ccc(CCNCc2ccc(C)s2)cc1OC	1.4	i
O=C(COc1ccc(Br)cc1)N1CCN(Cc2c[nH]c3ccccc23)CC1	-5.8	-5.8*
CCOc1ccc(-c2cc(C)[n+](CCN3CCOCC3)c(-c3ccc(OCC)cc3)c2)cc1	x	i
O=C1/C(=C\c2ccc(Cl)c(Cl)c2)N2CCC1CC2	x	i
CCCCn1c(O)c(C(C)=NCCc2ccccc2)c(=O)[nH]c1=O	0.51	i
C/C(=N\N1CCN(C)CC1)c1c(O)[nH]c(=O)[nH]c1=O	x	i
Cc1c(C(c2ccc(Cl)cc2Cl)c2c(O)c3ccccc3oc2=O)c(=O)n(-c2ccccc2)n1C (centres undefined)	x	i
O=C1NC(=O)C2(Cc3ccccc3N3CCCC32)C(=O)N1Cc1ccccc1 (centres undefined)	x	i
O=C1CN=C(c2ccccc2)c2c(sc3c2CCCC3)N1	1	i
Cn1cc(C(O)CN2CCCCC2)c2ccccc21 (centres undefined)	0.68	i
COc1cccc(OP(=O)(Nc2ccccc2)Oc2cccc(OC)c2)c1	-7.1	-7.1*
CC1(CCl)CN1S(=O)(=O)c1ccccc1 (centres undefined)	x	i
Cc1ccc(C)c(NP(=O)(Oc2ccccc2)Oc2ccccc2)c1	0.73	i
N#CCCn1cc(C(=O)Nc2ccccc2Cl)c(-c2ccc(F)cc2)n1	x	i
Clc1ccc(CO/N=C(\Cn2ccnc2)c2ccc(Cl)cc2Cl)c(Cl)c1	-6	-6*
O=P(Nc1ccccc1)(Oc1ccccc1)Oc1ccccc1	0.72	i
CCOP(=O)(/C=C(\Cl)c1ccccc1)C(O)c1ccc(F)cc1 (centres undefined)	x	i
SMILES	KCNQ2 enhance	KCNQ2 block
COc1ccc(CNC(=O)CCC(=O)N2C[C@H]3C[C@H](C2)c2cccc(=O)n2C3)cc1	x	i
CC(=O)C1(c2ccccc2)CCN(C(=O)C2CCC(=O)N(CCc3cccc(F)c3)C2)CC1 (centres undefined)	1.2	i
Cc1cccc(OP(=O)(Oc2ccccc2)OC(c2ccccc2)C(F)(F)F)c1 (centres undefined)	-6.5	-6.5*
O=C1NC(=O)[C@]2(Cc3ccccc3N3CCN(c4ccccc4)CC32)C(=O)N1c1ccccc1 (some centres undefined)	-6.1	-6.1*
COc1ccc(-n2c(/C=C/c3ccc4c(c3)OCO4)nc3ccccc3c2=O)cc1	x	i
CC(=O)Nc1ccccc1C(=O)OCc1ccc(C(=O)c2ccccc2)cc1	-6.5	-6.5*
CSc1ccc(CN2CCN(Cc3ccccc3Cl)CC2)cc1	-6.6	-6.6*
O=C(Cn1ncc2c3ccccc3n(Cc3ccc(F)cc3)c2c1=O)N1CCC2(CC1)OCCO2	19*	i
COc1ccccc1-n1c(-c2cccs2)nc2ccccc2c1=O	0.76	i
COc1ccc(-n2c(C)nc3ccccc3c2=O)c([N+](=O)[O-])c1	0.75	i
COCCNC(=O)CN1C(=O)CN=C(c2ccccc2)c2ccccc21	0.81	i
Cc1ncc([N+](=O)[O-])n1CCOC(N)=O	0.47	i
CN1CCC(O)(c2cccs2)C(C(=O)c2cccs2)C1 (centres undefined)	x	i
Cc1cc([N+](=O)[O-])c(Cl)cc1NC(=O)C(C)C	0.97	i
CSc1ncc(CN2CCCC(C(=O)c3cccc(Cl)c3)C2)cn1 (centres undefined)	1	i
O=c1[nH]c(Cl)ccc1CN1CCOCC1	x	i
CCCN1CCc2cccc3c2[C@H]1Cc1ccc(O)c(O)c1-3	-6	-6*
COC(=O)[C@@H](N)CCCN=C(N)N[N+](=O)[O-]	-6.4	-6.4*
CCCc1nc2ccc(Br)cc2c(=O)n1-c1ccc([N+](=O)[O-])c(C(F)(F)F)c1	-6	-6*
Cc1cccc(CN2CCN(c3ccc(Cl)cc3)CC2)c1	x	i
Cc1ccc(-n2c(/C=C/c3ccc4c(c3)OCO4)nc3ccccc3c2=O)cc1	-5.7	-5.7*
C=C(C=O)CC1CC(O)[C@]2(C)OC3CC4OC5C[C@]6(C)O[C@]7(C)CCC8OC9C[C@]%10(C)OC%11C(C)=CC(=O)OC%11CC%10OC9C[C@@H](C)C8OC7CC6O[C@]5(C)CC5OC5C4OC3CC2O1 (some centres undefined)	-5.6	-5.6*
CSc1ccc(CN2CCN(C(=O)Cc3ccccc3)CC2)cc1	0.4	i
